Measurements from PubChem BioAssay (Tox21).
Inconclusive results are not listed. Calls of active or inactive are those of the source. Unless noted, the call rests on the fitted dose curve; in most records, active means well fitted curve in the direction sought with a large enough effect in the repeat runs; inconclusive means weak or mixed curves; inactive means no such curve, though single readings can be large; an effect the other way counts as inactive or inconclusive.

How the values were obtained:
[1] = qHTS assay to identify small molecule antagonists of the retinoid-related orphan receptor gamma (ROR-gamma) signaling pathway - cell viability counter screen (AID 1159520); further: nearly all actives have a fitted effect of over 50% in size
In short: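 Tet-on ROR gamma CHO cells (1,000/well) were plated 4 hr, given compounds in DMSO for 2 hr at 37 C, then induced with 1 uM final doxycycline for 16 hr. Viability was read as ATP by CellTiter-Glo luminescence after 30 min.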

[2] = target: Nuclear receptor ROR-gamma (Homo sapiens) (UniProt P51449); assay: qHTS assay to identify small molecule antagonists of the retinoid-related orphan receptor gamma (ROR-gamma) signaling pathway (AID 1159521;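 further: CHO cells with doxycycline inducible ROR-gamma driving an RORE luciferase reporter; top concentration of the series differs between compounds; nearly all actives have a fitted effect of over 50% in size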)
In short: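 Inducible-expression reporter assay: doxycycline (1 uM final) switched on RORγ in CHO cells bearing a ROR response element-luciferase construct, with test compounds present from 2 h beforehand. Decreased luminescence after 16 h defined antagonist activity.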

[3] = qHTS assay to identify small molecule agonists of the AP-1 signaling pathway - cell viability counter screen (AID 1159525; calls by dose curve; further: nearly all actives have a fitted effect of over 55% in size)
In short: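 ME-180 AP-1-bla, 2500 cells/well, Opti-MEM + 0.5% dialyzed FBS; overnight 37 °C; cpd 15-pt titration, 5 h 37 °C; CellTiter-Glo 30 min RT; luminescence read; normalised to TOAB and DMSO controls.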

[4] = qHTS assay to identify small molecule agonists of the AP-1 signaling pathway (AID 1159526; calls by dose curve)
[5] = target: Retinoic acid receptor RXR-alpha (Homo sapiens) (UniProt P19793); assay: qHTS assay to identify small molecule agonists of the RXR signaling pathway (AID 1159527; calls by dose curve; further: nearly all actives have a fitted effect of over 35% in size)
In short: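 Compounds in DMSO were added to RXR-alpha-UAS-bla HEK 293T cells kept in 2% charcoal-stripped serum, and incubated 16 hr at 37 C with 5% CO2. Reporter signal came from a 2 hr B/G FRET substrate step.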

[6] = qHTS assay to identify small molecule agonists of the RXR signaling pathway - cell viability counter screen (AID 1159529);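 further: HEK 293T cells carrying an RXR-alpha UAS beta-lactamase reporter; series mostly up to about 77 µM; nearly all actives have a fitted effect of over 50% in size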
In short: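 Counter screen: CellTiter-Glo luminescence. Cells: RXR-alpha-UAS-bla HEK 293T. Medium: 2% charcoal-stripped FBS. Treatment: 16 h, 37 C. Reagent incubation: 30 min, RT.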

[7] = qHTS assay to identify small molecule antagonists of the retinoid acid receptor (RAR) signaling pathway - cell viability counter screen (AID 1159551); further: nearly all actives have a fitted effect of over 35% in size
In short: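 Seed C3RL4 cells; next day add compound, then retinol to 1 uM final; incubate 6 h at 37 C; add CellTiter-Glo; read luminescence after 30 min at RT.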

Measured: Potency

Chain of Retinoic acid receptor RXR-alpha (Homo sapiens) (P19793 whole entry, looked up): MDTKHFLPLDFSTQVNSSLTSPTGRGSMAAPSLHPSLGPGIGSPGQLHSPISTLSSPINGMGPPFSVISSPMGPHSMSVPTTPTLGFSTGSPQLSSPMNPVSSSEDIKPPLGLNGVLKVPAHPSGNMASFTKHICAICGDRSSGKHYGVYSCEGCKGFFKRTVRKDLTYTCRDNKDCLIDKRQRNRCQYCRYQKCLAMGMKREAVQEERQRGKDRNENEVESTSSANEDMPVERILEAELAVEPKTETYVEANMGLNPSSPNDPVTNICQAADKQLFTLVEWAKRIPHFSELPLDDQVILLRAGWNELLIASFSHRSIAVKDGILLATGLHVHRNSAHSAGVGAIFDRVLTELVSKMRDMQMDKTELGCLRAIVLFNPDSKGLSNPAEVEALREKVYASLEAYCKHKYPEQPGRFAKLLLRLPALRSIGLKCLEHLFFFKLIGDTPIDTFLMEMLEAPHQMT

COc1cccc(OC)c1O
inactive: [1] | [2] | [3] | [4] | [5] | [6] | [7]

CCCCCCCCC(C)=O
inactive: [1] | [2] | [3] | [4] | [5] | [6] | [7]

C/C=C/C(=O)C1=C(C)CCCC1(C)C
inactive: [1] | [2] | [3] | [4] | [5] | [6] | [7]

CCCCCCCC(OC)OC
inactive: [1] | [2] | [3] | [4] | [6] | [7]

COc1ccccc1C=O
inactive: [1] | [2] | [3] | [4] | [6] | [7]

CCc1cccc(CC)c1N(COC)C(=O)CS(=O)(=O)O
inactive: [1] | [2] | [3] | [4] | [5] | [6] | [7]

CCOC(=O)CN
inactive: [1] | [2] | [3] | [4] | [5] | [6] | [7]

CC(C)C(=O)OCc1ccccc1
inactive: [1] | [2] | [3] | [4] | [5] | [6] | [7]

C=CC/C=C/C/C=C/C/C=C/C
inactive: [1] | [2] | [3] | [4] | [5] | [6] | [7]

CCCC(C)CCC(C)=O (stereo not given)
inactive: [1] | [2] | [3] | [4] | [5] | [6] | [7]

CC1(C)C(=O)N(CO)C(=O)N1CO
inactive: [1] | [2] | [3] | [4] | [5] | [6] | [7]
